Records with an inconclusive call do not appear. The source made the active and inactive calls. Unless noted, calls follow the shape of the dose curve; as a rule, active = well fitted curve in the direction sought with a large enough effect in the repeat runs; inconclusive = weak or mixed curves; inactive = flat fitted curve, though single readings scatter.
Assays:
[1] = qHTS assay to test for compound auto fluorescence at 535 nm (green) in HEK293 cells (AID 720680)
[2] = qHTS assay to test for compound auto fluorescence at 460 nm (blue) in HEK293 cell free culture (AID 720681)
How it was run: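 Blue fluorescence (Ex 405/Em 460 nm, triamterene-equivalent) was read immediately after pin transfer of compound or DMSO into medium (DMEM, 10% FBS) without cells.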

[3] = qHTS assay to test for compound auto fluorescence at 535 nm (green) in HEK293 cell free culture (AID 720682)
How it was run: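 Steps: dispense DMEM/10% FBS into empty wells; pin in compound or DMSO; measure fluorescence at 485/535 nm. Values are fluorescein equivalents.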

[4] = qHTS assay to test for compound auto fluorescence at 590 nm (red) in HEK293 cell free culture (AID 720683)
How it was run: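 Red-channel autofluorescence of compounds in culture medium (DMEM, 10% FBS), no cells, measured at 540/590 nm. Rose Bengal sodium is the reference fluorophore for equivalence.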

[5] = qHTS assay to test for compound auto fluorescence at 590 nm (red) in HepG2 cell free culture (AID 720684)
How it was run: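 No cells present: MEM + 10% FBS only. Compound pinned in, red label read (540/590 nm). Activity = fluorescence equivalent to Rose Bengal sodium.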

[6] = qHTS assay to test for compound auto fluorescence at 460 nm (blue) in HepG2 cell free culture (AID 720685)
How it was run: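 Cell-free plates of MEM plus 10% FBS received 23 nL compound or DMSO vehicle; blue-channel (405/460 nm) intensity scored against triamterene as reference fluorophore.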

[7] = qHTS assay to test for compound auto fluorescence at 535 nm (green) in HepG2 cell free culture (AID 720686)
[8] = qHTS assay to test for compound auto fluorescence at 460 nm (blue) in HepG2 cells (AID 720687)
How it was run: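 Blue-channel autofluorescence (Ex/Em 405/460 nm, triamterene-equivalent) was measured after 1 hr compound exposure at 37 C, 5% CO2. Cells were HepG2, plated overnight at 37 C in MEM plus 10% FBS.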

[9] = molecular target: Glucocorticoid receptor (Homo sapiens) (UniProt P04150); test: qHTS assay to identify small molecule agonists of the glucocorticoid receptor (GR) signaling pathway (AID 720691; active = well fitted activation curve with a large enough effect in the signal ratio in the repeat runs, not every such curve was filed as active; the % refers to the signal ratio)
How it was run: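 Compounds in DMSO, alongside positive controls, were added to GR-bla HeLa reporter cells and incubated 18 h at 37 C; GRE-driven beta-lactamase was detected by fluorescence after 2 h with FRET substrate at room temperature.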

[10] = molecular target: Glucocorticoid receptor (Homo sapiens) (UniProt P04150); test: qHTS assay to identify small molecule antagonists of the glucocorticoid receptor (GR) signaling pathway (AID 720692; active = well fitted inhibition curve with a large enough effect in the signal ratio in the repeat runs, not every such curve was filed as active; the % refers to the signal ratio)
How it was run: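 In a 1536-well cell format, compounds were added 4 h after seeding GR-bla HeLa cells, together with dexamethasone at 5 nM final; reporter activity was measured by FRET-substrate fluorescence following 18 h at 37 C.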

Measured: Potency

Sequence of Glucocorticoid receptor (Homo sapiens) (P04150 whole entry, looked up): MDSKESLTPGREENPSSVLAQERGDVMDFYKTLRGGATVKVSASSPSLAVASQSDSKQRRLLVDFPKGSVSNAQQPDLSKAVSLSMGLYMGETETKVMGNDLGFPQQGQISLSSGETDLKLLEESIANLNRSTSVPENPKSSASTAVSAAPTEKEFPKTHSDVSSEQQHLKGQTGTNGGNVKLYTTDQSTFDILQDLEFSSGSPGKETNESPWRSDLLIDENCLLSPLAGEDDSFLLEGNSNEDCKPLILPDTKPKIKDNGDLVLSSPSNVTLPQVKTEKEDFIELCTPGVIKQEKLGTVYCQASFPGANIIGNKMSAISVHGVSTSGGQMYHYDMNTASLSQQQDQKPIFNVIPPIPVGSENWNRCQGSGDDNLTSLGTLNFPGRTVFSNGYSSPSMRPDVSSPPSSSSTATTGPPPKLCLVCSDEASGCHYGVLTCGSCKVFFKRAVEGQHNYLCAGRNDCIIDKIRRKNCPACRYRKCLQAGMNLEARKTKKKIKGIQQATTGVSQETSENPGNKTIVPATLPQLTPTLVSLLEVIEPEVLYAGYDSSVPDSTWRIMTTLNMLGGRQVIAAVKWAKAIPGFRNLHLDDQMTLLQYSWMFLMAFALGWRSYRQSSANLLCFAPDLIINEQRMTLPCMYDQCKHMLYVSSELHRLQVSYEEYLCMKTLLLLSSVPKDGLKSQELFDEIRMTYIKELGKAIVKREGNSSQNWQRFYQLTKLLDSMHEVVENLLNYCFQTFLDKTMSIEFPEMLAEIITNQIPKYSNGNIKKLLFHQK

O=C(O)c1[nH]n(-c2ccc(S(=O)(=O)O)cc2)c(=O)c1N=Nc1ccc(S(=O)(=O)O)cc1
not listed: [9] | [10]
inactive: all other assays above

CCCC(O)C(CC)CO (stereo unspecified)
not listed: [9] | [10]
inactive: all other assays above

NC(=O)NC1NC(=O)NC1=O (stereo unspecified)
inactive: all assays above

Cc1cn([C@H]2C[C@H](N=[N+]=[N-])[C@@H](CO)O2)c(=O)[nH]c1=O
inactive: all assays above

NC(=O)c1cnccn1
inactive: all assays above

NC(=O)c1ccccc1O
inactive: all assays above

CC(O)CO (stereo unspecified)
inactive: all assays above

COc1c2occc2cc2ccc(=O)oc12
inactive: all assays above

O=NO
not listed: [9] | [10]
inactive: all other assays above

O=C1CN(/N=C/c2ccc([N+](=O)[O-])o2)C(=O)N1
inactive: all assays above

Nc1ccn([C@H]2CC[C@@H](CO)O2)c(=O)n1
not listed: [9] | [10]
inactive: all other assays above

CNC[C@H](O)c1cccc(O)c1
not listed: [6] | [9] | [10]
inactive: all other assays above

CC(C)[C@@H]1CC[C@@H](C)C[C@H]1O
not listed: [9] | [10]
inactive: all other assays above

NS(=O)(=O)c1cc(C(=O)O)c(NCc2ccco2)cc1Cl
not listed: [9] | [10]
inactive: all other assays above

O=c1cc[nH]c(=S)[nH]1
inactive: all assays above

O=S(=O)(O)NC1CCCCC1
not listed: [6] | [9] | [10]
inactive: all other assays above

CC(=O)OCC(COC(C)=O)OC(C)=O
inactive: all assays above

O=C1NC(=O)c2ccccc21
not listed: [9] | [10]
inactive: all other assays above

OC(Cn1cncn1)(Cn1cncn1)c1ccc(F)cc1F
inactive: all assays above

C1N2CN3CN1CN(C2)C3
not listed: [9] | [10]
inactive: all other assays above

NC(N)=O
not listed: [6] | [9] | [10]
inactive: all other assays above

C/C=C/c1ccc(OC)cc1
not listed: [6] | [9] | [10]
inactive: all other assays above

CCCCC1C(=O)N(c2ccccc2)N(c2ccccc2)C1=O
inactive: all assays above

CC(=O)NS(=O)(=O)c1ccc(N)cc1
inactive: all assays above

O=C(O)c1cccnc1
not listed: [9] | [10]
inactive: all other assays above

Cc1ccccc1C(OCCN(C)C)c1ccccc1 (stereo unspecified)
not listed: [10]
inactive: all other assays above

C[C@]12C=CC(=O)C=C1CC[C@@H]1[C@@H]2[C@@H](O)C[C@@]2(C)[C@H]1CC[C@]2(O)C(=O)CO
not listed: [9] | [10]
inactive: all other assays above

COc1ccc2[nH]cc(CCNC(C)=O)c2c1
inactive: all assays above

Cc1cc(=O)n(-c2ccccc2)n1C
not listed: [9] | [10]
inactive: all other assays above

O=C(O)CS
inactive: all assays above

Nc1ccc(S(=O)(=O)c2ccc(N)cc2)cc1
not listed: [9] | [10]
inactive: all other assays above

Nc1ccc(O)c(C(=O)O)c1
inactive: all assays above

O=C(O)C(=O)O
inactive: all assays above

Cn1cc[nH]c1=S
not listed: [9] | [10]
inactive: all other assays above

CC(=O)Nc1nnc(S(N)(=O)=O)s1
inactive: all assays above

Reference: PubChem BioAssay (Tox21)
